Measured values from ChEMBL document CHEMBL4513216, “Probing the Open Global Health Chemical Diversity Library for Multistage-Active Starting Points for Next-Generation Antimalarials” (ACS Infect Dis, 2020).
About 8,600 (12%) of roughly 69,000 compounds showed an effect of 50% or more. The entries come from a sample that favours strong results as a whole.

Each compound was assayed on Plasmodium berghei (assay: Screen against P. berghei liver stage (PbLuc), transformed with Luciferase, at 10uM). Conditions: tested at 10 uM.
Format: functional, HepG2

| Structure (SMILES) | INHIBITION [%] |
| --- | --- |
| COc1c(CNC2CCOc3ccccc32)c(C(C)C)nn1C (centres undefined) | 47.1 |
| COCCC(=O)N1CCCC1c1csc(Nc2ncccn2)n1 (centres undefined) | 36.7 |
| Cc1cc(C(=O)N[C@H]2COC[C@@H]2N2CCOCC2)c2ccc(F)cc2n1 | 55.4 |
| COCC(=O)N1CCN(C(=O)Cc2cccs2)[C@H]2CS(=O)(=O)C[C@H]21 | -6.11 |
| Cc1cnc(C)c(N2CCCC(CO)(Cc3cccc(Cl)c3)C2)n1 (centres undefined) | 34.6 |
| CCN1CCN(C(=O)c2nc(C)n(-c3ccccc3Cl)n2)CC1 | 50.4 |
| COc1ncccc1CNC(=O)c1cnccn1 | -12 |
| Cc1cc(NC(C)c2nncn2C2CCCC2)n2nc(C)cc2n1 (centres undefined) | 35.8 |
| CNC(=O)[C@@H]1COC[C@H]2CN(C(=O)c3cccc(OC)c3)C[C@H]21 | 33.4 |
| CS(=O)(=O)N1C[C@@H](F)[C@@H](OCc2nc3ccccc3o2)C1 | 41.1 |
| Cn1ccc(C(=O)N2CCN(Cc3ccccc3F)CC2)cc1=O | -57 |
| O=C(c1cc[nH]n1)N1CCCC1C1CCN(Cc2ccccc2)CC1 (centres undefined) | 37.9 |
| Cc1nc2cc(OCc3nc(C(=O)NC(C)(CO)CO)co3)ccc2s1 | 74.5 |
| COc1cc2c(cc1CN1CCc3sccc3C1C)OCCO2 (centres undefined) | 40.6 |
| CN(Cc1nc(C2CC2)no1)C(=O)CN1CC(c2ccccc2)CC1=O (centres undefined) | 3.96 |
| O=S(=O)(c1ccccc1)N1CCOCC(Cc2cccnc2)C1 (centres undefined) | 9.05 |
| c1csc(NCc2n[nH]c3c2CCN(CC2CC2)C3)n1 | 41.2 |
| CC(NC(=O)NCCc1cnn(C)c1)c1ccc(Cl)s1 (centres undefined) | 68 |
| O=C(c1cccnc1)N1Cc2[nH]nc(COCCO)c2C1 | 40.8 |
| CC(=O)N1CCCC(Cc2cnc(-c3c(C)nn(C)c3C)cn2)C1 (centres undefined) | -10.4 |
| CN(C)CCN1CCOCC2(C1)CN(Cc1nccs1)CCO2 (centres undefined) | 14.1 |
| Cc1nc(C(C)(C)NC(=O)Nc2ccc(C#N)cc2)no1 | 79.2 |
| Cc1cc(C)c2nc(CN3CCC(CN)C3)cc(O)c2c1 (centres undefined) | -8.75 |
| CC(C)c1nc(CN2CCCC2Cn2cccn2)no1 (centres undefined) | 19.6 |
| COc1ccc(N2CCN(C(=O)COc3c(C)occc3=O)CC2)cc1 | -1.99 |
| O=C(Nc1ccccc1)C1CN(CC2CCOCC2)CC12CCOCC2 (centres undefined) | -42.9 |
| CCN(Cc1noc(C(C)(C)C)n1)Cc1ccc(C#N)cc1F | 28 |
| COc1cc(C)nc(N2CCN(C(=O)CSC)CC2)n1 | -64.85 |
| Cc1nccc(-c2cccc(NCC(=O)N3CCCC(C)C3)c2)n1 (centres undefined) | 53.9 |
